The text below walks through data of the supplement of paper PMC10849652.

The full data set covers some 8,800 targets. This sample favours those with a hit. About 0.5% of all pairs of compound and target were hits.

Sequence of UniProt Q05397 (Q05397 whole entry, looked up): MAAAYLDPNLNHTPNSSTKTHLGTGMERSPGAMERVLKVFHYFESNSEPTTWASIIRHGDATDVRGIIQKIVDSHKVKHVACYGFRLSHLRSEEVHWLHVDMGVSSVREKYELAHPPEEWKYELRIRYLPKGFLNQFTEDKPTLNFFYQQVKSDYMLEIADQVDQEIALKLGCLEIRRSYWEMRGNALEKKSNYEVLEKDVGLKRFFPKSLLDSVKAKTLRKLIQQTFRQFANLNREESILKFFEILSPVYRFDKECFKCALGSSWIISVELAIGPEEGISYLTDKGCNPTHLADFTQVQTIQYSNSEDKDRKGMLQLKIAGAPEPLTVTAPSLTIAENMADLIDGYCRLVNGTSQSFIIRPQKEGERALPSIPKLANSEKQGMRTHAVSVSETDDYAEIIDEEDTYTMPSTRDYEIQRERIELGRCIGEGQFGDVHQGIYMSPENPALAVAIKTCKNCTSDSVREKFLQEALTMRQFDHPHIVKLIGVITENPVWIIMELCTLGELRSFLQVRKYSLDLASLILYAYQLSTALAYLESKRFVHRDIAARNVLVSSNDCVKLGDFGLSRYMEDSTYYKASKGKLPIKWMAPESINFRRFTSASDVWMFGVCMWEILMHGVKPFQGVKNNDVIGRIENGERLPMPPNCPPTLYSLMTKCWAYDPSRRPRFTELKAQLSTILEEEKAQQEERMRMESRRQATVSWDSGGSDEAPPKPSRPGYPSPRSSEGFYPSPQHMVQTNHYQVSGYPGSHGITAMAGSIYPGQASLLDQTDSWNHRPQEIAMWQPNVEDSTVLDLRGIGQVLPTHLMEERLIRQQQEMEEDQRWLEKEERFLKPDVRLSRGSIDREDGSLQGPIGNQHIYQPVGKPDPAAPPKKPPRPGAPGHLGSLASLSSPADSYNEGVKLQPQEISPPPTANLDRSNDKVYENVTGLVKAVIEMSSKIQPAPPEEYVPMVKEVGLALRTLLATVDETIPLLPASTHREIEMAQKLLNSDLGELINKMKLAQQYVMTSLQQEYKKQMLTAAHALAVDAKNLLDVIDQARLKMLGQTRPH
Sequence of UniProt Q9UBV8 (Q9UBV8 whole entry, looked up): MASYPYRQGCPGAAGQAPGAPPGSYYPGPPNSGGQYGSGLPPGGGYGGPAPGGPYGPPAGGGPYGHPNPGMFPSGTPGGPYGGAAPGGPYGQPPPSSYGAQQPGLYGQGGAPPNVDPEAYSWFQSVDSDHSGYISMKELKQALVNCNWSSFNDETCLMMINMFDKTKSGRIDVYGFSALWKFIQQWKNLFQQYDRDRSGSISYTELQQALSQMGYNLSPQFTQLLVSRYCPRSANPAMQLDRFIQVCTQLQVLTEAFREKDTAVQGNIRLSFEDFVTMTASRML
Sequence of UniProt Q16512 (Q16512 whole entry, looked up): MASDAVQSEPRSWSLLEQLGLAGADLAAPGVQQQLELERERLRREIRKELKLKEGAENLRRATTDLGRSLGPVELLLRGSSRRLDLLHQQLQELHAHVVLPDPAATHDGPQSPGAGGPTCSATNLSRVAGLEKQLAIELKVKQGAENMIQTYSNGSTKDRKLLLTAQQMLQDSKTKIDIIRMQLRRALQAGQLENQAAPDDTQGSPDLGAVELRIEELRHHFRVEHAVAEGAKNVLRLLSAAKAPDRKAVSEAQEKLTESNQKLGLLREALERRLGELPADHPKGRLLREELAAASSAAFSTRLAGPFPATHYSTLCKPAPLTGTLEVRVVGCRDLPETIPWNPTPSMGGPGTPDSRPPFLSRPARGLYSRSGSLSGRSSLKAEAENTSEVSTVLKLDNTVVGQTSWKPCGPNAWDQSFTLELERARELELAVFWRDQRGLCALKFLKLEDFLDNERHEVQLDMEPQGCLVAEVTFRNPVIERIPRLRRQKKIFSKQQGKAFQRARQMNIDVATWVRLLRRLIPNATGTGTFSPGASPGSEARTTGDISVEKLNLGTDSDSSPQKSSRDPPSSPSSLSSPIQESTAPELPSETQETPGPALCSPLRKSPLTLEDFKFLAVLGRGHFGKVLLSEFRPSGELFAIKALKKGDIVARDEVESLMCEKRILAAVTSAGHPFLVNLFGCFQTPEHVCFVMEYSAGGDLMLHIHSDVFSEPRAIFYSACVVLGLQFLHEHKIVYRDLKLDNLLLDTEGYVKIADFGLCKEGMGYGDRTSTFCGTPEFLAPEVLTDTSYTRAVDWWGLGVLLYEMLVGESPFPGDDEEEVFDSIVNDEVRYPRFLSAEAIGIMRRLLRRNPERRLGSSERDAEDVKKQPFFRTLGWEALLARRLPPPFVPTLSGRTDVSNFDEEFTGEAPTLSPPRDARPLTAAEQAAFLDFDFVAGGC
Sequence of UniProt Q9BRX2 (Q9BRX2 whole entry, looked up): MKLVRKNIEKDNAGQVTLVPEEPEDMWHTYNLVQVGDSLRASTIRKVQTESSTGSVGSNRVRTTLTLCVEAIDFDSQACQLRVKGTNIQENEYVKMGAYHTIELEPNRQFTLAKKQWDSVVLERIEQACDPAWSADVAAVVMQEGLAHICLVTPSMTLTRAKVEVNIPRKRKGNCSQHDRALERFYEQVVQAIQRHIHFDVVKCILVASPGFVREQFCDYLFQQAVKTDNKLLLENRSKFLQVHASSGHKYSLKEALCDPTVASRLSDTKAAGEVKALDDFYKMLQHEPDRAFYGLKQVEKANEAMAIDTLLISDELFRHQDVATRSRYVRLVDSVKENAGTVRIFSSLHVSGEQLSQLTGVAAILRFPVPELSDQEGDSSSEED
Sequence of UniProt P09884 (P09884 whole entry, looked up): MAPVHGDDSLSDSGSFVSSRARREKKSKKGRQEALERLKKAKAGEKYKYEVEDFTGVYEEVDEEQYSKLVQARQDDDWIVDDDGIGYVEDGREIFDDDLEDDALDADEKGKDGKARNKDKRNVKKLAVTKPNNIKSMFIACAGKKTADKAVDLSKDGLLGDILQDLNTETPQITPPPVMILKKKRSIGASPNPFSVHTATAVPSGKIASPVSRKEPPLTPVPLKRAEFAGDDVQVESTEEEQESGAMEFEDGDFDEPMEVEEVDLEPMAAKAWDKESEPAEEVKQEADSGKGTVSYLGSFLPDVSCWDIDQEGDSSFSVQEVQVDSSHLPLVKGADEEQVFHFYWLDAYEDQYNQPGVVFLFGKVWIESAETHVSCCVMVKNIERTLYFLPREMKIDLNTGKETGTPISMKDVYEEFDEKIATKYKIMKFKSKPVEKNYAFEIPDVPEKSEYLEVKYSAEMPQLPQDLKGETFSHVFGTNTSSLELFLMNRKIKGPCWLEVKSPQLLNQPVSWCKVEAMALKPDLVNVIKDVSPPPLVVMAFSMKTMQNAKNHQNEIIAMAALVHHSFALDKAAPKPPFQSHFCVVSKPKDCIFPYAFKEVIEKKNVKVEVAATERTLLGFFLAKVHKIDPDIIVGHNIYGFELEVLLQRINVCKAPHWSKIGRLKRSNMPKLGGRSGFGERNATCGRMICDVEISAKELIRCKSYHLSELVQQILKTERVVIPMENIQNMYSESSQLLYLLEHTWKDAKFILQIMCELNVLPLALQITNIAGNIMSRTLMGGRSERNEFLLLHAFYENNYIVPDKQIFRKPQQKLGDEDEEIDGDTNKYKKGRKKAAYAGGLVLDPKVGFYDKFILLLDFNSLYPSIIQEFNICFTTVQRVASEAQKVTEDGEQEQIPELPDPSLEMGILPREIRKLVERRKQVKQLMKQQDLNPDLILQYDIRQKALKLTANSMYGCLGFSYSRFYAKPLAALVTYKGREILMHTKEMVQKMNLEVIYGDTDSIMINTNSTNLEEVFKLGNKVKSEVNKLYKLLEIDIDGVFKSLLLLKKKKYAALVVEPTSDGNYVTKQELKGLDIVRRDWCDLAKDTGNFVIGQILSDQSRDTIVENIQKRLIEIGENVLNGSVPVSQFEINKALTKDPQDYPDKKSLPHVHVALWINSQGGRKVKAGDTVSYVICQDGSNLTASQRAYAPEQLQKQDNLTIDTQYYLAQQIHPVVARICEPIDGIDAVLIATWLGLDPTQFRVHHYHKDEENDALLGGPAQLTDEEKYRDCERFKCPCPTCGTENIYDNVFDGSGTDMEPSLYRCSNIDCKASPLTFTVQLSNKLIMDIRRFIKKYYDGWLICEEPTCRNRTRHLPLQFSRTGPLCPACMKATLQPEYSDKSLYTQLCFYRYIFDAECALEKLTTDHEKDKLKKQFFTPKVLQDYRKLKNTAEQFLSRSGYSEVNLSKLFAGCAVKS
Sequence of UniProt Q9NVU0 (Q9NVU0 whole entry, looked up): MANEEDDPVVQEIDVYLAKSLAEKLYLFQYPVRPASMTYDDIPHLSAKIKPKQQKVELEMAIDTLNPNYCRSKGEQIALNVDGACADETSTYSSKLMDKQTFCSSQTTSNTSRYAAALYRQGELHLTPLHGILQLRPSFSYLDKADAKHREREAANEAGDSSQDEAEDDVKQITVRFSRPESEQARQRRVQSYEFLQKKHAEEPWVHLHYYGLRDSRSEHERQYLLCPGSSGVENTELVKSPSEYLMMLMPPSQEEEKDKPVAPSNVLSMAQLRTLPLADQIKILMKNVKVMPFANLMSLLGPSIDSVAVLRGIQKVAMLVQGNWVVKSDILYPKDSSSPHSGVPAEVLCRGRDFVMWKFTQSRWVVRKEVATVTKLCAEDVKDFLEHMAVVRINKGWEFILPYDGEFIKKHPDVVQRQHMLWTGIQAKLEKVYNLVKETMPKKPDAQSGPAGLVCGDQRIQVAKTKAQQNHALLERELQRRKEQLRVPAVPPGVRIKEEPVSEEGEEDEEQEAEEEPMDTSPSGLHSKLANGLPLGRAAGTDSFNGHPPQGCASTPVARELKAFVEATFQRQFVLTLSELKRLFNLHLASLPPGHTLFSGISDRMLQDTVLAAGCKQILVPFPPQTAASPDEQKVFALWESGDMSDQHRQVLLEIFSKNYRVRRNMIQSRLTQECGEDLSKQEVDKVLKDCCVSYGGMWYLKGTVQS
Sequence of UniProt Q9NXJ5 (Q9NXJ5 whole entry, looked up): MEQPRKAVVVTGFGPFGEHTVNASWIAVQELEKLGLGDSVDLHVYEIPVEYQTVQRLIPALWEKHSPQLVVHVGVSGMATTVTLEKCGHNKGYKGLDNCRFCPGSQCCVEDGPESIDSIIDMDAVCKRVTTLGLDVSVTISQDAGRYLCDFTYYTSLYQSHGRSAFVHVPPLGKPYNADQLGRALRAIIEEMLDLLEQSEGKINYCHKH

Compound in the first experiment: CN1CC[C@H](c2c(O)cc(O)c3c(=O)cc(-c4ccccc4Cl)oc23)[C@H](O)C1 [alvocidib]
Put plainly: log2 fold change, soluble protein after heating vs DMSO (PISA); higher = thermal stabilisation; K562 lysate, 10 uM; active = over 0.2 and 3.5 SD of the protein, either way, in both replicates (recomputed). The method in brief: (§1)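 Thermal stability, expressed as log-two fold change relative to solvent controls, is given from duplicates. Crude K562 extract in PBS pH 7.4 with 1 mM MgCl2, at 1 mg/mL protein, was treated with 10 μM compound for 30 min and heated in aliquots for 3 min across 48°C-58°C. After pooling, adjustment to 0.5% NP-40 at 4°C and centrifugation at 21,000xg for 90 min, supernatant protein was measured by TMTpro 16plex LC-MS/MS with channel sums equalised.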
On to PDCD10 (UniProt Q9BUL8), for which the log2 fold change was -0.053 (inactive).
Same read-out and setting: then PGPEP1 (UniProt Q9NXJ5), with 0.05 (inactive); and PRIM1 (UniProt P49642), with 0 (inactive); and PPP1R8 (UniProt Q12972), with -0.095 (inactive).
The same measure, in the same setting: for PELO (UniProt Q9BRX2) the value was 0.149 (inactive); for PDCD6IP isoform 2 (UniProt Q8WUM4), 0.033 (inactive).
As for PTGES2 (UniProt Q9H7Z7), the log2 fold change is 0.015 (inactive).
On the same count and under the same terms, then PYURF (UniProt Q96I23), with 0.077 (inactive).
Still for that read-out and setting: then PMPCA (UniProt Q10713), with -0.006 (inactive); and POLA1 (UniProt P09884), with -0.01 (inactive).
On the same count and under the same terms, then PHKG2 (UniProt P15735), with 0.107 (inactive).
With PRKACB isoform 2 (UniProt P22694), the log2 fold change is 0.006 (inactive).
Same read-out and setting: for POLB (UniProt P06746) the value was 0.023 (inactive); for PTPN1 (UniProt P18031), -0.002 (inactive).
Still for that read-out and setting: then PRPH isoform 2 (UniProt P41219), with 0.062 (inactive); and PKN1 isoform 2 (UniProt Q16512), with -0.036 (inactive).
Regarding PPP4R2 (UniProt Q9NY27), the log2 fold change was 0.021 (inactive).
Still for that read-out and setting: then PEF1 (UniProt Q9UBV8), with 0.027 (inactive).
On the same count and under the same terms, then PXMP4 (UniProt Q9Y6I8), with 0 (inactive); and POLR3E (UniProt Q9NVU0), with 0.011 (inactive); and PRKRA (UniProt O75569), with 0.024 (inactive).
Take PTK2 (UniProt Q05397): the log2 fold change is 0.02 (inactive).
Still for that read-out and setting: then PLIN2 (UniProt Q99541), with -0.008 (inactive); and PHACTR4 isoform 2 (UniProt Q8IZ21), with 0.209 (inactive); and PTGR2 (UniProt Q8N8N7), with 0.018 (inactive).
As for PRMT5 (UniProt O14744), the log2 fold change is 0.318 (active).
Still for that read-out and setting: then PCYT1B (UniProt Q9Y5K3), with -0.007 (inactive).
In the case of POC5 (UniProt Q8NA72), the log2 fold change is -0.048 (inactive).
As to PFKP (UniProt Q01813), the log2 fold change was 0.019 (inactive).
With PDF (UniProt Q9HBH1), the log2 fold change was 0.01 (inactive).
Same read-out and setting: for PYCR2 (UniProt Q96C36) the value was -0.052 (inactive); for PDE2A (UniProt O00408), 0.038 (inactive).
PRKACA (UniProt P17612): the log2 fold change is -0.118 (inactive).
With PTPN2 (UniProt P17706), the log2 fold change was -0.036 (inactive).
For PPFIA2 (UniProt O75334), the log2 fold change is -0.107 (inactive).
Take PTP4A1 (UniProt Q93096): the log2 fold change was 0.05 (inactive).
As to PDXDC1 (UniProt Q6P996), the log2 fold change was -0.005 (inactive).
PRKCSH isoform 2 (UniProt P14314): the log2 fold change was -0.124 (inactive).
Still for that read-out and setting: for POLD3 (UniProt Q15054) the value was 0.041 (inactive).

Compound in a further experiment: CN1CCc2c(c3ccccc3n2Cc2ccc(C(=O)NO)cc2)C1 [Tubastatin A]
Described as above. The method in brief:
as §1
On to PDCD10 (UniProt Q9BUL8), for which the log2 fold change was -0.002 (inactive).
Still for that read-out and setting: for PGPEP1 (UniProt Q9NXJ5) the value was -0.182 (inactive).
Regarding PRIM1 (UniProt P49642), the log2 fold change is -0.11 (inactive).
Still for that read-out and setting: for PPP1R8 (UniProt Q12972) the value was 0.028 (inactive); for PELO (UniProt Q9BRX2), -0.086 (inactive); for PDCD6IP isoform 2 (UniProt Q8WUM4), -0.088 (inactive).
Take PTGES2 (UniProt Q9H7Z7): the log2 fold change was -0.169 (inactive).
The same measure, in the same setting: then PYURF (UniProt Q96I23), with 0.041 (inactive); and PMPCA (UniProt Q10713), with 0.049 (inactive); and POLA1 (UniProt P09884), with -0.031 (inactive).
With PHKG2 (UniProt P15735), the log2 fold change is -0.044 (inactive).
With PRKACB isoform 2 (UniProt P22694), the log2 fold change is 0.003 (inactive).
The same measure, in the same setting: for POLB (UniProt P06746) the value was -0.199 (inactive); for PTPN1 (UniProt P18031), -0.048 (inactive).
On the same count and under the same terms, for PRPH isoform 2 (UniProt P41219) the value was 0.021 (inactive).
Same read-out and setting: then PKN1 isoform 2 (UniProt Q16512), with -0.056 (inactive); and PPP4R2 (UniProt Q9NY27), with 0.013 (inactive).
For the target PEF1 (UniProt Q9UBV8), the log2 fold change is 0.097 (inactive).
As for PXMP4 (UniProt Q9Y6I8), the log2 fold change is -0.015 (inactive).
For POLR3E (UniProt Q9NVU0), the log2 fold change was -0.08 (inactive).
Still for that read-out and setting: then PRKRA (UniProt O75569), with -0.254 (inactive).
On the same count and under the same terms, then PTK2 (UniProt Q05397), with -0.033 (inactive).
PLIN2 (UniProt Q99541): the log2 fold change is -0.107 (inactive).
The same measure, in the same setting: for PHACTR4 isoform 2 (UniProt Q8IZ21) the value was 0.016 (inactive).
Same read-out and setting: for PTGR2 (UniProt Q8N8N7) the value was -0.023 (inactive); for PRMT5 (UniProt O14744), -0.009 (inactive).
Consider PCYT1B (UniProt Q9Y5K3), for which the log2 fold change is -0.023 (inactive).
On the same count and under the same terms, then POC5 (UniProt Q8NA72), with -0.046 (inactive); and PFKP (UniProt Q01813), with 0.031 (inactive); and PDF (UniProt Q9HBH1), with -0.065 (inactive).
On the same count and under the same terms, for PYCR2 (UniProt Q96C36) the value was 0.041 (inactive).
As to PDE2A (UniProt O00408), the log2 fold change was 0.275 (inactive).
For the target PRKACA (UniProt P17612), the log2 fold change is 0.008 (inactive).
On the same count and under the same terms, for PTPN2 (UniProt P17706) the value was -0.115 (inactive); for PPFIA2 (UniProt O75334), 0.021 (inactive); for PTP4A1 (UniProt Q93096), 0.033 (inactive).
Turning to PDXDC1 (UniProt Q6P996), the log2 fold change is -0.065 (inactive).
The same measure, in the same setting: for PRKCSH isoform 2 (UniProt P14314) the value was 0.002 (inactive).
As for POLD3 (UniProt Q15054), the log2 fold change was -0.032 (inactive).
